Drawing on PubChem BioAssay (Tox21), this text covers Potency, outcome and max activation for 6 compounds.

“And” between values parts separate entries of the source, which are not always exact repeats. Equal values may be shown once. Inconclusive results are not listed. Some structures have more than one record in an assay (separate samples or runs), and their calls can disagree. The source made the active and inactive calls. Unless noted, the call rests on the fitted dose curve; in most records, active means well fitted curve in the direction sought with a large enough effect in the repeat runs; inconclusive means weak or mixed curves; inactive means no such curve, though single readings can be large; an effect the other way counts as inactive or inconclusive.

Assay [1] is described as follows: qHTS assay for small molecules that induce genotoxicity in human embryonic kidney cells expressing luciferase-tagged ATAD5 (AID 651632). Further: nearly all actives have a fitted effect of over 15% in size. The gist of the method: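 A rise in luciferase signal from ATAD5-tagged HEK293T cells marks genetic stress. Cells were exposed to compounds for 16 hr at 37C, 5% CO2, then luciferase was quantified after a 30 min room-temperature incubation with Amplite.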

Assay [2] in a line: qHTS assay for small molecule agonists of the p53 signaling pathway - cell viability (AID 651633; calls by dose curve; further: nearly all actives have a fitted effect of over 30% in size; further: potency means the concentration at half of the fitted maximal effect). The gist of the method: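 Viability counter-read: CellTiter-Glo luminescence (30 min, room temperature) in the same p53RE-bla plates. These plates had been exposed to compounds for 16 h at 37 C.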
Assay [3] is described as follows: qHTS assay for small molecule disruptors of the mitochondrial membrane potential - cell viability (AID 720634; calls by dose curve; further: nearly all actives have a fitted effect of over 20% in size; further: potency means the concentration at half of the fitted maximal effect). The gist of the method: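 Cytotoxicity was quantified from ATP content by CellTiter-Glo luminescence in the same wells as the MMP dye read-out. HepG2 (2,000 cells/well) were plated overnight and exposed to compounds for 1 hr at 37 C.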
The nature of assay [4]: qHTS assay to test for compound auto fluorescence at 535 nm (green) in HepG2 cells (AID 720675).
Assay [5] is described as follows: qHTS assay to test for compound auto fluorescence at 590 nm (red) in HEK293 cells (AID 720679). In outline:
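HEK293 cells (2,000/well, 10% dialyzed FBS) attached 4-5 hr, then dosed with compound or DMSO and incubated overnight at 37C, 5% CO2. Red fluorescence read at 540/590 nm, Rose Bengal sodium as reference fluorophore.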

Assay [6] in a line: qHTS assay to test for compound auto fluorescence at 460 nm (blue) in HEK293 cell free culture (AID 720681). The gist of the method: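 Blue fluorescence (Ex 405/Em 460 nm, triamterene-equivalent) was read immediately after pin transfer of compound or DMSO into medium (DMEM, 10% FBS) without cells.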
A short description of assay [7]: qHTS assay to test for compound auto fluorescence at 535 nm (green) in HEK293 cell free culture (AID 720682). In outline: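 Each library compound, or DMSO control, is added by pintool to medium alone, comprising DMEM and 10% FBS. Emission at 535 nm following 485 nm excitation is quantified against fluorescein.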
Assay [8] is described as follows: qHTS assay to test for compound auto fluorescence at 590 nm (red) in HepG2 cell free culture (AID 720684). The gist of the method: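 No cells present: MEM + 10% FBS only. Compound pinned in, red label read (540/590 nm). Activity = fluorescence equivalent to Rose Bengal sodium.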
The nature of assay [9]: qHTS assay to test for compound auto fluorescence at 460 nm (blue) in HepG2 cell free culture (AID 720685). In outline:
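Cell-free plates of MEM plus 10% FBS received 23 nL compound or DMSO vehicle; blue-channel (405/460 nm) intensity scored against triamterene as reference fluorophore.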

Assay [10] can be described thus: qHTS assay to test for compound auto fluorescence at 535 nm (green) in HepG2 cell free culture (AID 720686).
The nature of assay [11]: qHTS assay to test for compound auto fluorescence at 460 nm (blue) in HepG2 cells (AID 720687). The gist of the method: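 Blue-channel autofluorescence (Ex/Em 405/460 nm, triamterene-equivalent) was measured after 1 hr compound exposure at 37 C, 5% CO2. Cells were HepG2, plated overnight at 37 C in MEM plus 10% FBS.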
The nature of assay [12]: qHTS assay to identify small molecule antagonists of the androgen receptor (AR) signaling pathway - cell viability counter screen (AID 743033; further: nearly all actives have a fitted effect of over 45% in size; further: potency means the concentration at half of the fitted maximal effect).
A short description of assay [13]: qHTS assay to identify small molecule antagonists of the androgen receptor (AR) signaling pathway using the MDA cell line - cell viability counter screen (AID 743041; further: nearly all actives have a fitted effect of over 45% in size; further: potency means the concentration at half of the fitted maximal effect). The gist of the method:
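Using the breast carcinoma line MDA-kb2 AR-luc, test chemicals were co-incubated with R1881 for 16 h; CellTiter-Fluor reagent, added at 15.5 h, provided a fluorescence measure of live cells.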

A short description of assay [14]: qHTS assay to identify small molecule antagonists of the estrogen receptor alpha (ER-alpha) signaling pathway - cell viability counter screen (AID 743074; calls by dose curve;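 further: HEK293 cells carrying ER-alpha-UAS-bla reporter stimulated with 17beta-estradiol; nearly all actives have a fitted effect of over 45% in size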; further: potency means the concentration at half of the fitted maximal effect).
The nature of assay [15]: qHTS assay to identify small molecule antagonists of the estrogen receptor alpha (ER-alpha) signaling pathway using the BG1 cell line - cell viability counter screen (AID 743081).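 Further: compound given together with 17beta-estradiol as the ER stimulus; nearly all actives have a fitted effect of over 45% in size.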 Further: potency means the concentration at half of the fitted maximal effect.
The target of a further assay is Aromatase (Homo sapiens) (UniProt P11511). Kind of assay: qHTS assay to identify aromatase inhibitors (AID 743083). Further: nearly all actives have a fitted effect of over 55% in size. Further: potency means the concentration at half of the fitted maximal effect.
A short description of assay [16]: qHTS assay to identify aromatase inhibitors - cell viability counter screen (AID 743084).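 Further: cells stimulated with testosterone during compound exposure; nearly all actives have a fitted effect of over 55% in size.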 Further: potency means the concentration at half of the fitted maximal effect.
For assay [17], the target named is Aryl hydrocarbon receptor (Homo sapiens) (UniProt P35869). Kind of assay: qHTS assay to identify small molecule that activate the aryl hydrocarbon receptor (AhR) signaling pathway (AID 743085). Further: nearly all actives have a fitted effect of over 15% in size. Further: potency means the concentration at half of the fitted maximal effect.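 On activation: HG2L7.5c1 human HepG2 liver cells with stably integrated DRE-driven firefly reporter; series mostly up to about 70 µM.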 The gist of the method: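 Stably transfected human liver carcinoma cells (HG2L7.5c1; 20 DRE-firefly luciferase) were incubated 5 h, dosed, and kept 24 h at 37C. Agonism was scored from increased luciferase luminescence.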

The nature of assay [18]: qHTS assay to identify small molecule phospholipidosis (PLD) inducers (AID 1259344; active means well fitted curve in the direction sought with a large enough effect; an effect the other way counts as inactive or inconclusive). In outline:
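Accumulated phospholipid, stained red by LipidTOX during 24 h compound treatment of HepG2 cells at 37 C, is quantified from images as pit number and intensity, normalised per cell using Hoechst-stained nuclei.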

Assay [19] has as its target Nuclear receptor subfamily 1 group I member 2 (Rattus norvegicus) (UniProt Q9R1A7). Kind of assay: Rat pregnane X receptor (rPXR) activation by small molecules, qHTS assay (AID 1346983). Further: nearly all actives have a fitted effect of over 20% in size. The conditions noted are these: rPXR luciferase reporter cells, One-Glo luminescence, 24 h; max activation: stronger effect = higher value. The gist of the method: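 Luminescent readout (One-Glo luciferase, 30 min room temperature) followed 24 hr compound treatment at 37 C of rPXR cells plated 2,000 per well and preincubated 5hr; qHTS format with compounds delivered in DMSO.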
On the % scale 0 is the no-effect control and ±100 the full control effect.

Chain of Aryl hydrocarbon receptor (Homo sapiens) (P35869 whole entry, looked up): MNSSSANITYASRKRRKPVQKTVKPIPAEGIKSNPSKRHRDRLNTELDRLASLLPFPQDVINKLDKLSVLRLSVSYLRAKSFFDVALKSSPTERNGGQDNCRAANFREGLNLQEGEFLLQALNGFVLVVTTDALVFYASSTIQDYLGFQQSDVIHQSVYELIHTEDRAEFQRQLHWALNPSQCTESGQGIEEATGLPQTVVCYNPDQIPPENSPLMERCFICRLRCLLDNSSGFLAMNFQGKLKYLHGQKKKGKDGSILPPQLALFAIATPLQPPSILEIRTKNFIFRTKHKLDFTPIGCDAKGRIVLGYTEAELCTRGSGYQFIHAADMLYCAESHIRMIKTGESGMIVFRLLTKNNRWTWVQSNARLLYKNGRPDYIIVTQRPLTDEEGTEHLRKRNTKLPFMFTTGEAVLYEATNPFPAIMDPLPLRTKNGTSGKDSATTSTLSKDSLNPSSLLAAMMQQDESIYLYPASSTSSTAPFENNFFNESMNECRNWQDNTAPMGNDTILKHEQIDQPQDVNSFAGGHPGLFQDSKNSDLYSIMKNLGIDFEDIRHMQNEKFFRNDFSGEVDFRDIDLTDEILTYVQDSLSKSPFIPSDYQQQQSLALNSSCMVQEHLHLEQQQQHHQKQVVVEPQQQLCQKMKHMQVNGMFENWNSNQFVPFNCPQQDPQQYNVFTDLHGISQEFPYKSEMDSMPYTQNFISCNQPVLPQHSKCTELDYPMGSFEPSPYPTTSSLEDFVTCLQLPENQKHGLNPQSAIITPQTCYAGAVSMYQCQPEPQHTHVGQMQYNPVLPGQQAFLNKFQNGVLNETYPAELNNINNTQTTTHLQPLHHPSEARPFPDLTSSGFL
Chain of Aromatase (Homo sapiens) (P11511 whole entry, looked up): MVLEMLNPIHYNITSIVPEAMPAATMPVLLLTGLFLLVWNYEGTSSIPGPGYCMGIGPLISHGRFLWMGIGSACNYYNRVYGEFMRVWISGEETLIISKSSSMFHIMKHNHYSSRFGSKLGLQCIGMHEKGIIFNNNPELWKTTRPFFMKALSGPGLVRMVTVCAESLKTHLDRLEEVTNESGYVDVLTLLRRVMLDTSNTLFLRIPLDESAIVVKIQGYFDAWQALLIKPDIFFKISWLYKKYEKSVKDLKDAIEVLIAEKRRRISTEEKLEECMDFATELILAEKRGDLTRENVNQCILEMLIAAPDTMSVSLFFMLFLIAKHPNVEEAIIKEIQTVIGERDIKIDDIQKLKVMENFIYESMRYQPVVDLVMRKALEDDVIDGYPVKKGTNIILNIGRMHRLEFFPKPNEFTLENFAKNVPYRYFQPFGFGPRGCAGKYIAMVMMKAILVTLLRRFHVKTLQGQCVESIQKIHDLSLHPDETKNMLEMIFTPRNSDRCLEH
Chain of Nuclear receptor subfamily 1 group I member 2 (Rattus norvegicus) (Q9R1A7 whole entry, looked up): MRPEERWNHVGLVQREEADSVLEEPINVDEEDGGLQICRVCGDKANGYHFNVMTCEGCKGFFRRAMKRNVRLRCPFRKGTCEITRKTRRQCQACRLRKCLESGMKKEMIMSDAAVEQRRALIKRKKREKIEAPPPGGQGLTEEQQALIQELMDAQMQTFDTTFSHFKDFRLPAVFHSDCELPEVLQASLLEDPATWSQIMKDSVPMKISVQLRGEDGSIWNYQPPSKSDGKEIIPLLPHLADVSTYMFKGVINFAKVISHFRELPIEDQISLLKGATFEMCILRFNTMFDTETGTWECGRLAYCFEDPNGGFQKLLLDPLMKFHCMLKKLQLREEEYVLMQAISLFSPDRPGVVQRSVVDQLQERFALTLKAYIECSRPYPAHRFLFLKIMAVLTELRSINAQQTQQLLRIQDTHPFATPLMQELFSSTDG

As for `NCC[C@H](O)C(=O)N[C@@H]1C[C@H](N)[C@@H](O[C@H]2O[C@H](CN)[C@@H](O)[C@H](O)[C@H]2N)[C@H](O[C@@H]2O[C@H](CO)[C@@H](O)[C@H]2O)[C@H]1O`, the Potency result in [1], in assay [2], in assay [3], in assay [4], in [6] and in assay [7] was “inactive” in each case. The Potency entry in assay [9], in assay [10], in [11], in assay [12], in [13] and in assay [14] was “inactive” each time. In addition, the Potency entry (in [15]; with Aromatase (Homo sapiens); in assay [16]; in assay [17]; in assay [18]) was “inactive” in each case. Besides, the compound was classed as inactive in assay [5] and in assay [8]. The max activation in assay [19] was -1.3% (inactive).

As to `CCC1C(C)=NN=C(c2ccc(OC)c(OC)c2)c2cc(OC)c(OC)cc21` (stereo not drawn), the Potency result in assay [2], in assay [3], in assay [4], in assay [6], in assay [7] and in assay [9] was “inactive” each time. The Potency entry (in assay [10]; in assay [11]; in assay [13]; in [14]; in assay [15]; in the assay with Aromatase (Homo sapiens)) was “inactive” in each case. Also, the Potency entry in [16], in assay [17] and in [18] was “inactive” in each case. In addition, the result in assay [5] and in assay [8] was inactive. For the same compound, the max activation in assay [19] is -0.64% (inactive).

In the case of `CC(=O)[C@H]1CC[C@H]2[C@@H]3CC[C@@H]4C[C@H](O)CC[C@]4(C)[C@H]3CC[C@]12C`, the Potency result in assay [1], in assay [3], in assay [4], in assay [6], in assay [7] and in assay [9] was “inactive” throughout. Also, the Potency result in [10], in assay [11], in assay [12], in [13], in assay [14] and in [15] was “inactive” each time. For the same compound, the Potency entry (with Aromatase (Homo sapiens); in [16]; in [17]; in [18]) was “inactive” each time. Also, the call in assay [5] and in assay [8] was inactive. In addition, the max activation in assay [19] was 6.21% (inactive).

As to `CCC(N)Cc1c[nH]c2ccccc12` (stereo not drawn), the Potency result in [1], in assay [2], in assay [3], in assay [4], in assay [6] and in assay [7] was “inactive” in each case. Moreover, the Potency result in [9], in [10], in assay [11], in [12], in assay [13] and in assay [14] was “inactive” throughout. Further, the Potency entry (in the assay with Aromatase (Homo sapiens); in assay [16]; in assay [18]) was “inactive” in each case. Moreover, the compound was classed as inactive in assay [5] and in assay [8]. Also, the Potency entry in [17] is “inactive and 30.7 µM (active)”. For the same compound, in [19], the max activation was -0.551% (inactive).

For `CCCCCc1cc(O)c2c(c1)OC(C)(C)[C@@H]1CCC(C)=C[C@@H]21`, the Potency result in assay [1], in assay [4], in assay [6], in assay [9], in assay [10] and in [11] was “inactive” throughout. Besides, the Potency result in [12], in [13], in assay [14], in [15], in [16] and in assay [18] was “inactive” throughout. Moreover, the values for the Potency in assay [2] and in assay [17] were 23.7 µM (active) and 9.44 µM (active), respectively. The compound was called inactive in assay [5] and in assay [8]. Besides, the max activation in [19] is -3.2% (inactive).

`Oc1cccc[c]1[Hg][Cl]`: the Potency result in [1], in [4], in assay [6], in assay [7], in [9] and in assay [10] was “inactive” throughout. The Potency result in assay [11], in assay [17] and in assay [18] was “inactive” throughout. Moreover, the Potency in assay [2] was 7.5 µM (active); in assay [3], 13.3 µM (active); in assay [12] it was 10.7 µM (active); in assay [13] it was 7.5 µM (active); in assay [14], 21.3 µM (active); in assay [15], 23.7 µM (active). Moreover, the Potency is 3.76 µM (active) in the assay with Aromatase (Homo sapiens) and 5.31 µM (active) in assay [16]. Also, the outcome in assay [5] and in [8] was inactive. In assay [19], the max activation was -19.4% (inactive).
